# In the library only some 19% were active in any assay of this set; here they are far more common.
# TDP1 cell noCPT: qHTS for Inhibitors of human tyrosyl-DNA phosphodiesterase 1 (TDP1): qHTS in cells in absence of CPT; Potency, µM (top dose mostly 46.2 µM), inactives show top-dose activity change, negative = growth inhibition, actives largely listed as inhibitors; 420,000 tested, 15% active; DT40 Tdp1-/- hTDP1 cells, no CPT, ATP luminescence, 48 h; further: potency means the concentration at half of the fitted maximal effect; nearly all actives have a fitted effect of over 55% in size
#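 Luminescent ATP content (CellTiter-Glo) served as the growth readout. Knockout chicken DT40 cells expressing human TDP1 were exposed to compounds without camptothecin for a minimum 48 hr at 37 °C.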
# TDP1 cell CPT: growth inhibition of DT40 Tdp1-/-;hTDP1 cells with camptothecin (screen for TDP1 inhibitors); 420,000 tested, 12% active; chicken DT40 Tdp1-/-;hTDP1 cells + 20 nM CPT, ATP luminescence, 48 h; Potency, µM (series often up to 46.2 µM), for the others: at the top dose activity change, negative = growth inhibition, most hits filed as inhibitors; further: potency means the concentration at half of the fitted maximal effect; nearly all actives have a fitted effect of over 55% in size
#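 Chicken DT40 Tdp1-/- cells complemented with human TDP1, 400 cells/well, exposed to compounds plus 20 nM camptothecin for at least 48 h at 37 C; viability read as ATP content by CellTiter-Glo luminescence.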
# HT1080 IDH1KD tx: HT-1080 IDH1 knockdown cell toxicity (counter line); AID 686971; Potency, µM (highest dose often 46.1 µM), for inactives: at the top dose activity, negative = toxicity, most hits filed as cytotoxic; HT-1080 IDH1 knockdown viability, ATP luminescence, 48 h; 360,000 tested, 2% active;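 further: potency means the concentration at half of the fitted maximal effect; 0% = DMSO wells and -100% = cell-free medium wells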
#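 Viability of IDH1-knockdown HT-1080 fibrosarcoma cells was assessed by CellTiter-Glo after 48 h at 37 °C with titrated compound; concentration-effect curves were classified by fit quality and response size.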
# ELG1 repair inh: ELG1-dependent DNA repair inhibition | HEK293T ELG1-luciferase reporter, luminescence, 16 h; DNA damage induced by 5-fluorouridine | Potency, µM (doses to about 46.1 µM), without a hit: at the top dose activity change, negative = inhibition, usual class: inhibitors | 330,000 tested, 2.3% active; further: potency means the concentration at half of the fitted maximal effect; nearly all actives have a fitted effect of over 55% in size
#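 Step one: seed 2,000 cells per well. Step two: pin-transfer compound or DMSO alongside 5-fluorouridine. Step three: incubate 16 hr, 37 °C, 5% CO2. Step four: add ONE-Glo, wait 30 min, read luminescence.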
# HT1080-NT tox: kills 2HG-producing HT-1080-NT fibrosarcoma cells; Potency, µM (top dose mostly 46.1 µM), for the others: top-dose activity, negative = less viability, most hits filed as cytotoxic; HT-1080-NT fibrosarcoma viability, CellTiter-Glo ATP luminescence, 48 h; 360,000 tested, 1.6% active;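 further: NT is the 2HG producing partner of a matched IDH1 knockdown line; potency means the concentration at half of the fitted maximal effect; 0% = DMSO-treated cells and -100% = media-only wells without cells; nearly all actives have a fitted effect of over 55% in size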
#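 750 cells/well, RPMI + 5% FBS; 2 h settle, compound pin-transfer, 48 h at 37 degrees C. CellTiter-Glo 10 min RT, luminescence. Normalized to DMSO and media-only wells.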
# IL-1B inflam inh: inflammasome signaling inhibition, IL-1 beta readout. THP-1 LPS/ATP IL-1B secretion, AlphaLISA, 16 h; active compounds read low. activity change, % at 57.5 µM. 360,000 tested, 4.7% active. AID 743279; in the data active means activity change below about -50%; inconclusive means mostly about -30% to -49%
#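 THP-1 cells pretreated 1 hr with compounds (up to 57.5 uM final), then stimulated with LPS (250 ng/mL final) plus ATP (1.25 mM final); secreted IL-1B measured by AlphaLISA after 16 hr, decreased signal indicating inhibition.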
# Starred values were filed as active, the others as inactive; ? = inconclusive; . = no result shown; [ ] = remark or other dose. Unless noted, the call rests on the fitted dose curve; in most records, active means well fitted curve in the direction sought with a large enough effect; inconclusive means small, poorly fitted or top-dose-only effect, or another doubt; inactive means no such curve, though single readings can be large; an effect the other way counts as inactive or inconclusive. Unless noted, on the % scale 0 is the no-effect control and ±100 the full control effect.
SMILES,TDP1 cell noCPT,TDP1 cell CPT,HT1080 IDH1KD tx,ELG1 repair inh,HT1080-NT tox,IL-1B inflam inh
CC(C)c1ccc(OCC(=O)Nc2ccc3oc(=O)ccc3c2)cc1,0%,11%,4%,11%,6%,-19
O=C(CSC1=N/C(=C/c2ccc(Cl)c(Cl)c2)C(=O)N1c1ccccc1F)NC1CC1,16µM*,16µM*,-8%,?,0%,-7
Cc1ccc(S(=O)(=O)NC(=O)C2(C)CCN2C(=O)C2CCCCC2)cc1 (stereo not given),-7%,17%,12%,.,20%,6
CCCCn1c(CCl)nc2cc(S(=O)(=O)N3CCOCC3)ccc21,6.5µM*,4.6µM*,?,?,-10%,.
CCOc1ccc(-c2nc(SCC(=O)Nc3ccc4c(c3)OCO4)c(-c3ccc(F)cc3)[nH]2)cc1,?,-19%,.,.,.,.
CN(C)c1cccc(NC(=O)C2Cc3c(-c4cccnc4)ccnc3O2)c1 (stereo not given),0%,8%,1%,.,0%,-8
CCOC(=O)C(=CNc1cc(OC)ccc1-n1cccc1)C(=O)OCC,21µM*,?,-9%,?,-2%,?
COc1ccc2c(c1OC)C(=O)OC2Nc1nc(-c2ccc(-c3ccccc3)cc2)cs1 (stereo not given),-23%,-23%,-9%,?,-4%,15
Cc1ccc(C(=O)Nc2ccc(N3CCN(C(=O)c4ccco4)CC3)cc2)c(Cl)c1,13µM*,?,-25%,18µM*,-18%,?
Cc1nc(N/N=C/c2ccc(O)cc2)c2cnn(-c3ccccc3)c2n1,23µM*,?,?,-22%,?,-74*
O=C1OCC(CO)(CO)N=C1NNc1ccccc1Cl,-8%,-13%,-10%,5%,10µM*,34
CC(C)c1ccc(CN(C)C(=O)c2ccc(S(=O)(=O)NCc3ccco3)cc2)cc1,21µM*,21µM*,-27%,3%,-15%,16
Cc1cccc(OCCn2nnc3ccccc32)c1C,?,?,-3%,?,-1%,-12
COc1ccc(-c2noc(-c3ccc(NC4CCCCC4)c([N+](=O)[O-])c3)n2)cc1,7%,0%,.,.,.,.
CN(C)c1ccc(CNC(=O)C2CCCN(S(=O)(=O)c3ccc4c(ccn4C)c3)C2)cc1 (stereo not given),21µM*,16µM*,.,.,.,.
CN1CCN(C(=O)CCN2C(=O)/C(=C/c3ccc(F)cc3)SC2=S)CC1,18µM*,?,-10%,7%,-7%,-102*
COc1ccc(N2C[C@H](Cc3ccccc3)[C@@H](CC(=O)Nc3ccccc3)C2=O)cc1,21µM*,?,-7%,.,-5%,-6
CCCOc1ccc(C(C)=O)cc1CSc1nc(O)cc(=O)[nH]1,9.2µM*,21µM*,4%,-14%,-2%,17
CN(C)c1ccc(C(=O)/C=C/c2ccc(Br)cc2)cc1,?,-19%,-3%,?,0%,-23
O=C(c1ccncc1)N1CCC2(CC1)CN(c1ccncc1)C2,-12%,2%,.,.,.,.
CC1(O)/C=C\C=C(\CO)C2CC(C)(C)C2(O)CC1 (stereo not given),1%[9.04 µM],-6%[9.04 µM],.,.,.,.
Cc1ccc(C(=O)NC(=S)NNC(=O)c2ccccc2[N+](=O)[O-])cc1,?,21µM*,-17%,2%,-9%,0
CC(OC(=O)c1ccc([N+](=O)[O-])o1)C(=O)Nc1nc(-c2ccc(F)c(F)c2)cs1 (stereo not given),21µM*,21µM*,-5%,?,0%,?

# Bioassay records (PubChem)
